# Results: PubChem BioAssay AID1159580 (chemical genetic matrix, 2015)
# About 2,000 (36%) of roughly 5,500 compounds were called active. Roughly 18% stayed inconclusive and do not appear here. This is one part of the list. Unmarked numbers belong to inactive results. Cut-off read from the data, not from the text of the source: active = normalized growth mostly below about 0.91 (no sharp cut-off); inconclusive = no clear call, values can overlap the other calls; inactive = mostly above about 0.92.
# Assay: chemical genetic growth profiling, strain panel (AID 1159580);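 note: tested at 20 µM; growth read once vehicle control cultures reached saturation at 30 °C; 1 = growth at the plate median or of vehicle wells; lower values mean less growth of the strain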
# Details: growth OD
structure (smiles),measurement,setting,value
S=C=NCc1ccccc1,normalized growth,"S. cerevisiae deletion strains, locus YJR075W, strain HOC1, stronger effect = lower value",0.0711 (active)
same,normalized growth,"S. cerevisiae deletion strains, locus YKL009W, strain mrt4, stronger effect = lower value",0.0801 (active)
same,normalized growth,"S. cerevisiae deletion strains, locus YKL068W, stronger effect = lower value",0.107 (active)
same,normalized growth,"S. cerevisiae deletion strains, locus YKL085W, strain MDH1 (second series), stronger effect = lower value",0.0485 (active)
same,normalized growth,"S. cerevisiae deletion strains, locus YKL085W, strain MDH1, stronger effect = lower value",0.0485 (active)
same,normalized growth,"S. cerevisiae deletion strains, locus YKL160W, strain elf1, stronger effect = lower value",0.0853 (active)
same,normalized growth,"S. cerevisiae deletion strains, locus YKL190W, strain CNB1, stronger effect = lower value",0.0505 (active)
same,normalized growth,"S. cerevisiae deletion strains, locus YKR001C, strain vps1, stronger effect = lower value",0.0646 (active)
same,normalized growth,"S. cerevisiae deletion strains, locus YKR026C, strain gcn3, stronger effect = lower value",0.0866 (active)
same,normalized growth,"S. cerevisiae deletion strains, locus YKR091W, strain srl3, stronger effect = lower value",0.0761 (active)
same,normalized growth,"S. cerevisiae deletion strains, locus YLL001W, strain dnm1, stronger effect = lower value",0.133 (active)
same,normalized growth,"S. cerevisiae deletion strains, locus YLL026W, stronger effect = lower value",0.0653 (active)
same,normalized growth,"S. cerevisiae deletion strains, locus YLL041C, strain sdh2, stronger effect = lower value",0.0963 (active)
same,normalized growth,"S. cerevisiae deletion strains, locus YLR027C, strain aat2, stronger effect = lower value",0.0701 (active)
same,normalized growth,"S. cerevisiae deletion strains, locus YLR039C, strain RIC1, stronger effect = lower value",0.095 (active)
same,normalized growth,"S. cerevisiae deletion strains, locus YLR058C, strain SHM2, stronger effect = lower value",0.0484 (active)
same,normalized growth,"S. cerevisiae deletion strains, locus YLR102C, strain apc9, stronger effect = lower value",0.0598 (active)
same,normalized growth,"S. cerevisiae deletion strains, locus YLR113W, strain HOG1, stronger effect = lower value",0.303 (active)
same,normalized growth,"S. cerevisiae deletion strains, locus YLR221C, strain rsa3, stronger effect = lower value",0.0763 (active)
same,normalized growth,"S. cerevisiae deletion strains, locus YLR258W, strain gsy2, stronger effect = lower value",0.0685 (active)
same,normalized growth,"S. cerevisiae deletion strains, locus YLR262C, strain YPT6 (second series), stronger effect = lower value",0.338 (active)
same,normalized growth,"S. cerevisiae deletion strains, locus YLR262C, strain YPT6, stronger effect = lower value",0.107 (active)
same,normalized growth,"S. cerevisiae deletion strains, locus YLR268W, strain sec22, stronger effect = lower value",0.0685 (active)
same,normalized growth,"S. cerevisiae deletion strains, locus YLR320W, strain mms22, stronger effect = lower value",0.126 (active)
same,normalized growth,"S. cerevisiae deletion strains, locus YLR330W, strain CHS5, stronger effect = lower value",0.0521 (active)
same,normalized growth,"S. cerevisiae deletion strains, locus YLR342W, strain FKS1 (second series), stronger effect = lower value",0.0771 (active)
same,normalized growth,"S. cerevisiae deletion strains, locus YLR342W, strain FKS1, stronger effect = lower value",0.129 (active)
same,normalized growth,"S. cerevisiae deletion strains, locus YLR357W, strain rsc2, stronger effect = lower value",0.208 (active)
same,normalized growth,"S. cerevisiae deletion strains, locus YLR370C, strain arc18, stronger effect = lower value",0.2 (active)
same,normalized growth,"S. cerevisiae deletion strains, locus YLR371W, strain rom2, stronger effect = lower value",0.0645 (active)
same,normalized growth,"S. cerevisiae deletion strains, locus YLR384C, strain iki3, stronger effect = lower value",0.101 (active)
same,normalized growth,"S. cerevisiae deletion strains, locus YLR418C, strain cdc73, stronger effect = lower value",0.105 (active)
same,normalized growth,"S. cerevisiae deletion strains, locus YML016C, strain PPZ1, stronger effect = lower value",0.0508 (active)
same,normalized growth,"S. cerevisiae deletion strains, locus YML032C, strain rad52, stronger effect = lower value",0.068 (active)
same,normalized growth,"S. cerevisiae deletion strains, locus YML120C, strain ndi1, stronger effect = lower value",0.0743 (active)
same,normalized growth,"S. cerevisiae deletion strains, locus YML124C, strain tub3, stronger effect = lower value",0.0581 (active)
same,normalized growth,"S. cerevisiae deletion strains, locus YMR058W, strain fet3, stronger effect = lower value",0.102 (active)
same,normalized growth,"S. cerevisiae deletion strains, locus YMR078C, strain ctf18, stronger effect = lower value",0.0763 (active)
same,normalized growth,"S. cerevisiae deletion strains, locus YMR125W, strain sto1, stronger effect = lower value",0.118 (active)
same,normalized growth,"S. cerevisiae deletion strains, locus YMR129W, stronger effect = lower value",0.115 (active)
same,normalized growth,"S. cerevisiae deletion strains, locus YMR205C, strain PFK2, stronger effect = lower value",0.175 (active)
same,normalized growth,"S. cerevisiae deletion strains, locus YMR223W, strain ubp8, stronger effect = lower value",0.0652 (active)
same,normalized growth,"S. cerevisiae deletion strains, locus YMR231W, strain pep5, stronger effect = lower value",0.159 (active)
same,normalized growth,"S. cerevisiae deletion strains, locus YMR263W, strain SAP30, stronger effect = lower value",0.0638 (active)
same,normalized growth,"S. cerevisiae deletion strains, locus YMR307W, strain GAS1, stronger effect = lower value",0.128 (active)
same,normalized growth,"S. cerevisiae deletion strains, locus YNL067W, strain RPL9B, stronger effect = lower value",0.0559 (active)
same,normalized growth,"S. cerevisiae deletion strains, locus YNL071W, strain lat1, stronger effect = lower value",0.0773 (active)
same,normalized growth,"S. cerevisiae deletion strains, locus YNL128W, strain TEP1, stronger effect = lower value",0.061 (active)
same,normalized growth,"S. cerevisiae deletion strains, locus YNL153C, strain GIM3, stronger effect = lower value",0.0485 (active)
same,normalized growth,"S. cerevisiae deletion strains, locus YNL183C, strain NPR1, stronger effect = lower value",0.784 (active)
same,normalized growth,"S. cerevisiae deletion strains, locus YNL209W, strain ssb2, stronger effect = lower value",0.172 (active)
same,normalized growth,"S. cerevisiae deletion strains, locus YNL233W, strain BNI4, stronger effect = lower value",0.054 (active)
same,normalized growth,"S. cerevisiae deletion strains, locus YNL248C, strain rpa49, stronger effect = lower value",0.0817 (active)
same,normalized growth,"S. cerevisiae deletion strains, locus YNL250W, strain rad50, stronger effect = lower value",0.0774 (active)
same,normalized growth,"S. cerevisiae deletion strains, locus YNL271C, strain bni1, stronger effect = lower value",0.0636 (active)
same,normalized growth,"S. cerevisiae deletion strains, locus YNL298W, strain CLA4, stronger effect = lower value",0.0658 (active)
same,normalized growth,"S. cerevisiae deletion strains, locus YNL307C, strain MCK1, stronger effect = lower value",0.109 (active)
same,normalized growth,"S. cerevisiae deletion strains, locus YNL322C, strain KRE1 (second series), stronger effect = lower value",0.0969 (active)
same,normalized growth,"S. cerevisiae deletion strains, locus YNL322C, strain KRE1, stronger effect = lower value",0.0496 (active)
same,normalized growth,"S. cerevisiae deletion strains, locus YNR049C, strain mso1, stronger effect = lower value",0.0995 (active)
same,normalized growth,"S. cerevisiae deletion strains, locus YNR052C, strain pop2, stronger effect = lower value",0.0721 (active)
same,normalized growth,"S. cerevisiae deletion strains, locus YOL006C, strain TOP1, stronger effect = lower value",0.101 (active)
same,normalized growth,"S. cerevisiae deletion strains, locus YOL012C, strain htz1",0.273
same,normalized growth,"S. cerevisiae deletion strains, locus YOL147C, strain pex11, stronger effect = lower value",0.0554 (active)
same,normalized growth,"S. cerevisiae deletion strains, locus YOR001W, strain rrp6, stronger effect = lower value",0.0775 (active)
same,normalized growth,"S. cerevisiae deletion strains, locus YOR061W, strain CKA2, stronger effect = lower value",0.0465 (active)
same,normalized growth,"S. cerevisiae deletion strains, locus YOR069W, strain VPS5, stronger effect = lower value",0.048 (active)
same,normalized growth,"S. cerevisiae deletion strains, locus YOR070C, strain gyp1, stronger effect = lower value",0.106 (active)
same,normalized growth,"S. cerevisiae deletion strains, locus YOR080W, strain dia2, stronger effect = lower value",0.169 (active)
same,normalized growth,"S. cerevisiae deletion strains, locus YOR083W, strain WHI5, stronger effect = lower value",0.0989 (active)
same,normalized growth,"S. cerevisiae deletion strains, locus YOR106W, strain vam3, stronger effect = lower value",0.115 (active)
same,normalized growth,"S. cerevisiae deletion strains, locus YOR136W, strain idh2, stronger effect = lower value",0.0696 (active)
same,normalized growth,"S. cerevisiae deletion strains, locus YOR144C, strain elg1, stronger effect = lower value",0.0548 (active)
same,normalized growth,"S. cerevisiae deletion strains, locus YOR184W, strain ser1, stronger effect = lower value",0.0749 (active)
same,normalized growth,"S. cerevisiae deletion strains, locus YOR231W, strain MKK1, stronger effect = lower value",0.183 (active)
same,normalized growth,"S. cerevisiae deletion strains, locus YOR265W, strain rbl2, stronger effect = lower value",0.081 (active)
same,normalized growth,"S. cerevisiae deletion strains, locus YOR270C, strain vph1, stronger effect = lower value",0.135 (active)
same,normalized growth,"S. cerevisiae deletion strains, locus YOR290C, strain snf2, stronger effect = lower value",0.0951 (active)
same,normalized growth,"S. cerevisiae deletion strains, locus YOR316C, strain cot1, stronger effect = lower value",0.0582 (active)
same,normalized growth,"S. cerevisiae deletion strains, locus YPL051W, strain arl3, stronger effect = lower value",0.0938 (active)
same,normalized growth,"S. cerevisiae deletion strains, locus YPL055C, strain LGE1, stronger effect = lower value",0.0848 (active)
same,normalized growth,"S. cerevisiae deletion strains, locus YPL078C, strain atp4, stronger effect = lower value",0.0881 (active)
same,normalized growth,"S. cerevisiae deletion strains, locus YPL106C, strain sse1, stronger effect = lower value",0.222 (active)
same,normalized growth,"S. cerevisiae deletion strains, locus YPL240C, strain hsp82, stronger effect = lower value",0.0863 (active)
same,normalized growth,"S. cerevisiae deletion strains, locus YPL241C, strain CIN2, stronger effect = lower value",0.0506 (active)
same,normalized growth,"S. cerevisiae deletion strains, locus YPL256C, strain CLN2, stronger effect = lower value",0.219 (active)
same,normalized growth,"S. cerevisiae deletion strains, locus YPR119W, strain clb2, stronger effect = lower value",0.0611 (active)
same,normalized growth,"S. cerevisiae deletion strains, locus YPR141C, strain kar3, stronger effect = lower value",0.0705 (active)
same,normalized growth,"S. cerevisiae deletion strains, locus YPR163C, strain tif3, stronger effect = lower value",0.07 (active)
same,normalized growth,"S. cerevisiae deletion strains, locus YPR167C, strain met16, stronger effect = lower value",0.0606 (active)
same,normalized growth,"S. cerevisiae deletion strains, strain wtn01, stronger effect = lower value",0.0609 (active)
same,normalized growth,"S. cerevisiae strains, strain wild type, stronger effect = lower value",0.0473 (active)
